Assay outcomes as filed in PubChem.
KLF5 inhibitor = KLF5 expression inhibitors, primary screen, DLD-1 cells, luminescence; inhibition, % at 5 µM; DLD-1 KLF5 promoter-luciferase reporter; AID 1700, 2009; 290,000 compounds, 0.23% hits;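 active means inhibition above a per-plate limit of that plate's mean compound inhibition plus 3 SD, cut at about 60% in these data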;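 further: higher means less KLF5 promoter-driven luciferase light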
Ba/F3 V617F tox = reduced viability of JAK2V617F-dependent Ba/F3 cells, primary screen, JAK2V617F inhibitor project, cell-based, Ba/F3 EpoR-JAK2V617F, luminescence; ATP luminescence; 220,000 compounds, 1.1% hits; inhibition, % at 5.6 µM;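 active means inhibition above the campaign mean plus 3 SD over all tested compounds, cut at about 24% in these data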;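 further: cytokine-independent growth of Ba/F3 cells driven by EpoR plus mutant JAK2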
IEC-6 tox = cytotoxicity in IEC-6 intestinal epithelial cells, primary screen, cytotoxicity control for KLF5 inhibitor project, cell-based, luminescence. IEC-6 cytotoxicity, luminescence viability. inhibition, % at 5 µM. 290,000 compounds, 0.78% hits
aSyn 5UTR inh = MLPCN primary screen, SNCA 5' untranslated region | inhibition, % (tested at 7.5 µM) | 300,000 compounds, 0.82% hits | alpha-synuclein 5'UTR reporter, inhibitor activity; in the data active means inhibition above about 60%;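 further: H4 neuroglioblastoma cells stably carrying SNCA 5'UTR luciferase fusion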
BaF3 tox = parental Ba/F3 cell viability inhibition, counter-screen for JAK2V617F inhibitor project, murine pro-B, CellTiter-Glo luminescence | CellTiter-Glo ATP luminescence | inhibition, % at 5.6 µM | 220,000 compounds, 1.1% hits;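 active means inhibition above a per-campaign cutoff, the mean inhibition of all tested compounds plus 3 SD, cut at about 27% in these data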
APP transl inh = inhibitors of APP translation via 5'UTR reporter, primary screen, APP 5'UTR luciferase, SH-SY5Y cells; SH-SY5Y APP 5'UTR-luciferase reporter, luminescence; inhibition, % at 2 µM; 190,000 compounds, 0.82% hits; AID 1285, 2008;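 active means inhibition above a set limit, derived from the sample mean plus 3 SD, cut at about 45% in these data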
IEC-6 cytotox cf = cytotoxic compounds in IEC-6 epithelial cells, confirmation, cytotoxicity control, cell-based, luminescence; inhibition, % at 5 µM; 1,900 compounds, 63% hits; AID 1907, 2009; IEC-6 rat intestinal epithelial viability; shares compounds with IEC-6 tox
A number is an active result. An excerpt weighted towards active compounds, which were near 2.2% of everything screened. Unless noted, no stated cut-off is given here; in the data, active means inhibition above about 22%; inactive means the rest.

For C=CCN(CC=C)S(=O)(=O)c1ccc(NC(=S)NC(=O)C2CC2)cc1 the results were KLF5 inhibitor inactive, IEC-6 tox inactive and aSyn 5UTR inh inactive.
Screening COc1ccc(C(=O)NC2CCCc3ccccc32)cc1[N+](=O)[O-] (configuration not stated) returned KLF5 inhibitor inactive, IEC-6 tox 36.2, aSyn 5UTR inh inactive and IEC-6 cytotox cf inactive.
`NC(=O)CN1C(=O)C(=O)N(Cc2ccccc2Cl)C1=O` gave KLF5 inhibitor inactive, IEC-6 tox 44, aSyn 5UTR inh inactive and IEC-6 cytotox cf inactive.
Screening CC[n+]1c(C=C2C=C(C)OC(C)=C2)sc2ccccc21 returned KLF5 inhibitor inactive, Ba/F3 V617F tox 100, IEC-6 tox 25, aSyn 5UTR inh inactive, BaF3 tox 91, APP transl inh inactive and IEC-6 cytotox cf 27.
Screening Cc1cccc(C)c1NS(=O)(=O)c1ccc(-c2cnc(C3CC3)o2)cc1 returned KLF5 inhibitor inactive, IEC-6 tox 94, aSyn 5UTR inh 103 and IEC-6 cytotox cf 72.
For Cc1c(C(=O)OCC2CCCO2)[nH]c2c1C(=O)CC(c1ccco1)C2 (configuration not stated) the results were KLF5 inhibitor inactive, Ba/F3 V617F tox inactive, IEC-6 tox 38, aSyn 5UTR inh inactive, BaF3 tox inactive, APP transl inh inactive and IEC-6 cytotox cf 47.
`C=CCN(CC=C)S(=O)(=O)c1ccc2nc(NC(=O)C(C)C)sc2c1` gave KLF5 inhibitor inactive, Ba/F3 V617F tox 64, IEC-6 tox 54, BaF3 tox 76, APP transl inh inactive and IEC-6 cytotox cf 47.
`Cc1ccc(NC(=O)C[n+]2cc(-c3ccc(C)cc3)n3c2CCC3)cc1` gave KLF5 inhibitor inactive, Ba/F3 V617F tox inactive, IEC-6 tox inactive and BaF3 tox inactive.
O=S(=O)(c1ccc(Cl)cc1)N1CCN(Cc2c[nH]c3ccccc23)CC1 was read as KLF5 inhibitor inactive, Ba/F3 V617F tox inactive, IEC-6 tox inactive, aSyn 5UTR inh inactive, BaF3 tox inactive and APP transl inh inactive.
CCCN(CCC)c1nc(-c2ccccn2)nc2ccccc12 was read as KLF5 inhibitor inactive, IEC-6 tox 93, aSyn 5UTR inh inactive and IEC-6 cytotox cf 33.
CCOc1ccc(-c2c[n+]3c(n2-c2ccccc2)CCCCC3)cc1 was read as KLF5 inhibitor inactive, Ba/F3 V617F tox 89, IEC-6 tox 25, aSyn 5UTR inh inactive, BaF3 tox 70, APP transl inh inactive and IEC-6 cytotox cf inactive.
`Cc1oc2c(c1C(=O)O)C(=O)c1ccccc1C2=O` gave KLF5 inhibitor inactive, Ba/F3 V617F tox inactive, IEC-6 tox inactive, aSyn 5UTR inh inactive, BaF3 tox inactive and APP transl inh inactive.
For Cc1ccc2cccc(NS(=O)(=O)c3ccccc3)c2n1 the results were KLF5 inhibitor inactive, IEC-6 tox 99.4, aSyn 5UTR inh inactive and IEC-6 cytotox cf 100.4.
For O=C(COC(=O)C12CC3CC(CC(C3)C1)C2)Nc1ccc2[nH]c(=O)[nH]c2c1 the results were KLF5 inhibitor inactive, IEC-6 tox inactive and aSyn 5UTR inh inactive.
Screening COc1cc(/C=C2/SC(=S)N(CC(=O)NC(C)(C)C)C2=O)cc(OC)c1OC returned KLF5 inhibitor inactive, Ba/F3 V617F tox inactive, IEC-6 tox inactive, aSyn 5UTR inh inactive, BaF3 tox inactive and APP transl inh inactive.
`COc1c(Cl)cnn(-c2ccc(C)cc2)c1=O` gave KLF5 inhibitor inactive, Ba/F3 V617F tox inactive, IEC-6 tox inactive, aSyn 5UTR inh inactive, BaF3 tox inactive and APP transl inh inactive.
CSCC[C@H](N)C(=O)N1CCC(C(=O)N[C@H](C)C(=O)Nc2ccc(C(C)C)cc2)CC1 was read as KLF5 inhibitor inactive, IEC-6 tox inactive and aSyn 5UTR inh inactive.
For CCC(=O)N1CCN(c2ccccc2NC(=O)Cc2ccccc2)CC1 the results were KLF5 inhibitor inactive, Ba/F3 V617F tox inactive, IEC-6 tox inactive, aSyn 5UTR inh inactive, BaF3 tox inactive and APP transl inh inactive.
COCC(=O)N1CCC(Oc2ccc(C(=O)NC(C)c3nc(C)sc3C)cc2)CC1 (configuration not stated) was read as KLF5 inhibitor inactive, IEC-6 tox inactive and aSyn 5UTR inh inactive.
Screening Cc1cc(CNC(=O)COC(=O)Cn2[nH]c(=O)c3ccccc3c2=O)cc(C)c1O returned aSyn 5UTR inh inactive.
Screening Cc1ccc(SCC(=O)OCC(=O)N(C)CC(=O)Nc2ccccc2Cl)cc1C returned KLF5 inhibitor inactive, IEC-6 tox inactive and aSyn 5UTR inh inactive.
O=C(N/N=C/c1ccc(O)cc1)Nc1cccc2nsnc12 was read as KLF5 inhibitor inactive, Ba/F3 V617F tox inactive, IEC-6 tox 81, aSyn 5UTR inh inactive, BaF3 tox inactive, APP transl inh inactive and IEC-6 cytotox cf 91.
Screening CCS(=O)(=O)Nc1cccc(C2=NN(C(=O)c3ccco3)C(c3ccco3)C2)c1 (configuration not stated) returned KLF5 inhibitor inactive, IEC-6 tox 47, aSyn 5UTR inh inactive and IEC-6 cytotox cf 22.
`CS(=O)(=O)c1sc(C#N)c2c1C(=O)CC(c1ccccc1)C2` (configuration not stated) gave KLF5 inhibitor inactive, Ba/F3 V617F tox 99, IEC-6 tox 75, aSyn 5UTR inh 81, BaF3 tox 92 and IEC-6 cytotox cf inactive.
For O=C(c1cnn2c(C(F)F)cc(-c3ccccc3)nc12)N1CCc2ccccc21 the results were KLF5 inhibitor inactive, Ba/F3 V617F tox inactive, IEC-6 tox inactive, aSyn 5UTR inh inactive, BaF3 tox inactive and APP transl inh inactive.
Cn1c(NCc2ccccc2Cl)nc2ccccc21 was read as aSyn 5UTR inh inactive.
Screening Cc1ccn2c(C(=O)CSc3ccccc3)c(C)nc2c1 returned KLF5 inhibitor inactive, Ba/F3 V617F tox inactive, IEC-6 tox 23, aSyn 5UTR inh inactive, BaF3 tox inactive, APP transl inh inactive and IEC-6 cytotox cf inactive.
`O=C(Nc1ccc(-c2nc3ccccc3[nH]2)cc1)c1ccc2c(c1)OCO2` gave KLF5 inhibitor inactive, Ba/F3 V617F tox inactive, IEC-6 tox inactive, aSyn 5UTR inh inactive, BaF3 tox inactive and APP transl inh inactive.
`CCOC(=O)/C=C1\CN(C(C)c2ccccc2)S(=O)(=O)c2ccccc21` (configuration not stated) gave KLF5 inhibitor inactive, IEC-6 tox inactive and aSyn 5UTR inh inactive.
O=C(NNC(=O)C12CC3CC(CC(C3)C1)C2)c1ccccn1 was read as KLF5 inhibitor inactive, Ba/F3 V617F tox inactive, IEC-6 tox 22, aSyn 5UTR inh inactive, BaF3 tox inactive and IEC-6 cytotox cf 39.
`COc1ccc(OCc2cc(/C=N\NC(=O)c3ccccc3)ccc2OC)cc1` gave KLF5 inhibitor inactive, IEC-6 tox 33, aSyn 5UTR inh inactive and IEC-6 cytotox cf inactive.
